According to PubChem BioAssay AID1053115 (Broad Institute, 2014):
Measured potencies and affinities stand elsewhere. Calls of active or inactive are those of the source.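 How the source made its calls: active means cytotoxic compounds whose fitted half-maximal concentration is at most twice the top valid tested dose; inconclusive means flat curve showing 30 to 70% signal loss, or poor fit; inactive means the rest.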

test: A549 cell cytotoxicity, dose response, cytotoxicity control, 24 h, CellTiter-Glo luminescence, cherry-picks (AID 1053115); settings: A549 viability, CellTiter-Glo ATP luminescence; series mostly up to 30 µM; activity change, negative = cytotoxicity: at the top concentration

Row | SMILES | activity change, negative = cytotoxicity
1 | C[C@H](O)C#Cc1ccc2c(c1)O[C@H](CN(C)Cc1ccccc1)[C@H](C)CN([C@@H](C)CO)S2(=O)=O | 6.84% (inactive)
2 | OC[C@H]1Nc2ccc(-c3cccc(F)c3)cc2[C@@H]2[C@H]1CCN2Cc1ccc(F)cc1 | -15.4% (inactive)
3 | CN1c2ccc(C#Cc3cccnc3)cc2[C@@H]2[C@@H](CCN2C(=O)C2CCC2)[C@H]1CO | -5.53% (inactive)
4 | Cc1ccc(S(=O)(=O)N(C)C[C@H]2Oc3cc(C#Cc4ccncc4)ccc3S(=O)(=O)N([C@@H](C)CO)C[C@H]2C)cc1 | -17.2% (inactive)
5 | C[C@H](O)C#Cc1ccc2c(c1)O[C@H](CN(C)Cc1ccccc1)[C@@H](C)CN([C@H](C)CO)S2(=O)=O | 14.5% (inactive)
6 | C[C@@H](O)C#Cc1ccc2c(c1)O[C@@H](CN(C)Cc1cccnc1)[C@@H](C)CN([C@@H](C)CO)S2(=O)=O | 12.4% (inactive)
7 | CN1CCN(C(=O)c2cc3c(c(-c4cccc(C#CCC5CCCC5)c4)n2)[C@@H](CCO)N(S(=O)C(C)(C)C)C3)CC1 (stereo not given in full) | -2.55% (inactive)
8 | C[C@H](CO)N1C[C@H](C)[C@H](CN(C)Cc2ccccc2)Oc2cc(C#C[C@@H](C)O)ccc2S1(=O)=O | 4.46% (inactive)
9 | C[C@H](O)C#Cc1ccc2c(c1)O[C@H](CN(C)Cc1ccccc1)[C@H](C)CN([C@H](C)CO)S2(=O)=O | 5.63% (inactive)
10 | C[C@@H]1CN([C@H](C)CO)S(=O)(=O)c2ccc(C#C[C@@H](C)O)cc2O[C@@H]1CN(C)Cc1ccc(-c2ccccc2)cc1 | -21.6% (inactive)
